These results are taken from PMC12136788.

Where a chain is given by its changes, count along the chain named. Whole data set: some 24,000 sequences, median “enrichment r” near 0.99, cut for the highest 2% near 3.7. This is one part of a sample in which the highest values are shown more often than they occur.

Sequences and labels used below:
T1: UNK ZnF1-3 (human, UniProt Q9C0B0 31-174)
T1 sequence: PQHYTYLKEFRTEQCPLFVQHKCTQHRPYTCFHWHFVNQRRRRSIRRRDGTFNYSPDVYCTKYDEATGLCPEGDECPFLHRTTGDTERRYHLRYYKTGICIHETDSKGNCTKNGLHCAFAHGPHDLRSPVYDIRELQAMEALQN

B1: chr7:141450121:141450122:+_ENSG00000106028_ENST00000265304|hu_mus|hu_hu_hu_mus_True|8_98 (ssRNA)
RNA: GGGAGUUCUACAGUCCGACGAUCUCAUCCGUUCUAUUCCUUCUCUUUUGUCUGGUCACUCAGAAAUAUAAUGUUAUCAGCUAUGAUUGUUGUUGCUUGCCGCCUCACAUUGUUUUUAUCCAUGUACUCACCAUAGUCCACUUUCAACAGAGGAUUGAGCAUCA
B2: chr4:17845017:17845018:+_ENSG00000109805_ENST00000514176|hu_mus|hu_hu_hu_mus_False|48_108 (ssRNA)
RNA: GGGAGUUCUACAGUCCGACGAUCGCUUCCUAACUUAGUAUCUUCAUUAAGGAACUCUGCAAGGUUAAGUUUACUUUUCUGUAGCGCGCGGUUUUGGGCUCGUCUGGGUAAUCUCAUCUUCAUUUCUGAUGGUGGUUCAUGAUCCAACAGAGGAUUGAGCAUCA
B3: chr8:67197462:67197463:-_ENSMUSG00000031604_ENSMUST00000034015|mus_mus|FALSE|FALSE (ssRNA)
RNA: GGGAGUUCUACAGUCCGACGAUCUCCGAACUGACCAGUGUAUGUAAAAGGCUUAAAAGGCAACGUCAACUUCAGCCUCCUAUGGCAUGAAGUGGUGAGUUGUACAUUAAUACUUCCUCCAGUUCCCGAAACCUUUUGGUGAGGCAACAGAGGAUUGAGCAUCA
B4: chr5:150025729:150025730:+_ENSMUSG00000041264_ENSMUST00000121416|mus_mus|FALSE|FALSE (ssRNA)
RNA: GGGAGUUCUACAGUCCGACGAUCCACGAAGGCUCUCUUCUGAUCUUCUUUCCGAGGCUGAUUCUGUGCUGACCUGGCUGCUACUGUUUUAGAAGACGCUGUGGUUUCUCGUUUUCUCAAAUUAGAUGCCUGAGAUUUACCAGGCAACAGAGGAUUGAGCAUCA
B5: chr8:87797514:87797515:-_ENSMUSG00000031696_ENSMUST00000034131|mus_hu|motif|central (ssRNA)
RNA: GGGAGUUCUACAGUCCGACGAUCAUUAUGGAAUCCACCUGGUCUUGAGAGACAAUUUCUGUGUUAUAAUCCAGAACAUUACGGAGCACAUAACAACUCAUGCUCUUUCUGGACUCGUAGUCAAAGUACUCAAAGAGUGGGUGACAACAGAGGAUUGAGCAUCA
B6: 107145582_107145702_897_CDS_ENSG00000125266_ENST00000245323|human|control|control (ssRNA)
RNA: GGGAGUUCUACAGUCCGACGAUCGAGCGACAGCGUGGUCGUGUGCUGCGGCGAGUGCUUCCUGUGUCUCCUCCGGUACUUCAGCAAGAGGACCACCAGCGUGAUGAUGAUGACGAUGAAGAUGAUGCAUCCUGAAGCAAUCCCCAACAGAGGAUUGAGCAUCA
B7: chr9:115598534:115598535:+_ENSG00000148158_ENST00000374232|hu_mus|FALSE|FALSE (ssRNA)
RNA: GGGAGUUCUACAGUCCGACGAUCCAGCUUAUAGCCUCCGGUGACGUGCUUGACUGACUCACCCACUCUGCUCAGCAAUGCUAUCCCUUGCUUCUUGUAGGCAUUCAGGUCCUUAGCAGUGAGGAACACAUUGAAGUGUUCAUUCAACAGAGGAUUGAGCAUCA
B8: chrX:165757501:165757502:-_ENSMUSG00000031352_ENSMUST00000112115|mus_hu|FALSE|FALSE (ssRNA)
RNA: GGGAGUUCUACAGUCCGACGAUCGCAGGAGCAGAUGGAGACAAACCCAUGGCUGGAAACAGUGUUGACUGUAAACAAUUUUAAAUUUCCACCUGCUCCAGCCCGUGGUCCCCAGACCAAACCGGCCGCGGCCAGCCUGCCCUUCAACAGAGGAUUGAGCAUCA
B9: chr10:33190432:33190433:-_ENSG00000150093_ENST00000302278|hu_mus|hu_hu_hu_mus_True|58_98 (ssRNA)
RNA: GGGAGUUCUACAGUCCGACGAUCUACAUUUUCCAAACCUGCACAUGAAUAAAACCCUGGCCACAGAGCCCCAAAACUACCUAACUGUGACUAAGAUGCUGCUGCUGUGAGCUUGGUGUUGCAAAAUCCGCCUGAGUAGGAUUCCAACAGAGGAUUGAGCAUCA
B10: 10529348_10532452_191_CDS_ENSG00000160049_ENST00000377038|human|control|control (ssRNA)
RNA: GGGAGUUCUACAGUCCGACGAUCCAGGGUGACUGGUGUCAGGGACUUAUCAAUGGCCAGAAUGUCACAGGCCUUGCUCCUCAGGUCUUCGAGGCAGGAGGCGGCCACGCCGUGCUGUUCGCGGCUGUAGUUGCGGCGCAGCAGCAACAGAGGAUUGAGCAUCA
B11: chr12:86641468:86641469:-_ENSMUSG00000034290_ENSMUST00000040992|mus_mus|FALSE|FALSE (ssRNA)
RNA: GGGAGUUCUACAGUCCGACGAUCGCAAUAUUAAGAGAGAUAGCCAACCUUUUUUUUGGGGGGGGGGUUUGGUUAAAUGAAACAAUAUUAAUUUAGCUGUGUGUAGUACAGAGGAUAUGGUACUUAUCAAAGGAGCUGCUGUGGCAACAGAGGAUUGAGCAUCA
B12: 105048333_105048453_1516_3pUTR_ENSG00000148798_ENST00000369849|human|control|control (ssRNA)
RNA: GGGAGUUCUACAGUCCGACGAUCAGCAUUAACUUUUUCAAAGCAAUGGAAUUAUAUUUUUUGGCUUGAAAUGGUGGUUUCUUCUAUAUUUGAUUUCUCGGUUUUCUUAGUAGAUAUUACUGUCUCCUCUAAUAUUUCUUCAAACAACAGAGGAUUGAGCAUCA
B13: chrX:147030410:147030411:+_ENSG00000102081_ENST00000218200|hu_mus|FALSE|FALSE (ssRNA)
RNA: GGGAGUUCUACAGUCCGACGAUCACUUCAUGCCCUGUGCCAUCUUGCCUACUAUUUGUCUUUGGCCUAACAAAGUUUUCUAAAAUGGAGUAAGAAUUACGGAAAUGGUAGAGGAAAUAUAACUUCGGAAUUAUGUAGCUUAUUCAACAGAGGAUUGAGCAUCA
B14: chr4:125586161:125586162:-_ENSG00000151458_ENST00000504087|hu_hu|FALSE|FALSE (ssRNA)
RNA: GGGAGUUCUACAGUCCGACGAUCUUGUGUAGUGGCAACAGCUGAUUUAUAAAAUUUAAAGAUUUUAAUUUCAAAAAUAUCUAUUAAGGAGUUUUAUAUUUGGAGGACAAUUUUUACUUUUUAAUGGAGCAGAAGCCAUUUUCACAACAGAGGAUUGAGCAUCA
B15: chr8:13147844:13147845:+_ENSMUSG00000031446_ENSMUST00000016680|mus_hu|FALSE|FALSE (ssRNA)
RNA: GGGAGUUCUACAGUCCGACGAUCUACAAUAUUAACAAUCUCUAGACACAACGAACUUAUAAGAAAAAAAAAAUAGAAAUCUGUUUGGUCUUUCUUAGACCACAUAUCAUGGAACUCAUAAAUGAAAAUUUUCAAAGAUAGAAACAACAGAGGAUUGAGCAUCA
B16: chr1:60041781:60041782:+_ENSMUSG00000041040_ENSMUST00000036540|mus_hu|mus_mus_mus_hu_False|1_38 (ssRNA)
RNA: GGGAGUUCUACAGUCCGACGAUCAAGUUUACAAUAGUAAAGUAAAUGCAGUAGUGGCAAAUUUUCUUUUAUUUUCCUUCACAAAAGAAAAUCUUUAGAUCUCAGUUCUAGUCUUGGACAUAGUGAAAGCUAUAAAUGCCACUGCAACAGAGGAUUGAGCAUCA
B17: 24223610_24223730_1957_3pUTR_ENSG00000173960_ENST00000309033|human|control|control (ssRNA)
RNA: GGGAGUUCUACAGUCCGACGAUCUUUUGAAAGAAAAUAAAAUGGAAAGGGAAUAGGCUUUUUAGAAAGAUAAUUUUCUUUUAUUACAUUUUUAUAAAGUGUAGAAAUGUGAGUAGGCAGAUUAAUCUUGAUACUAUACUGAGCCAACAGAGGAUUGAGCAUCA
B18: chr4:125586161:125586162:-_ENSG00000151458_ENST00000504087|hu_hu|motif|central (ssRNA)
RNA: B14 RNA with U81G, A82G
B19: chr4:17841332:17841333:+_ENSG00000109805_ENST00000514176|hu_hu|FALSE|FALSE (ssRNA)
RNA: GGGAGUUCUACAGUCCGACGAUCCUUUUGUAUAGACUCGAAUUUCUGGCGAGCACGGACUUGUUAAGAUCUCAUUGCAAAUUUUCAUAGCCAAAUUGUCAUGUACUGUUAAGGCCUGAUAAUCUUGGGAAGUCUUGGCCUGAGCAACAGAGGAUUGAGCAUCA
B20: chr17:56552419:56552420:-_ENSMUSG00000013236_ENSMUST00000086828|mus_mus|mus_mus_mus_hu_False|28_48 (ssRNA)
RNA: GGGAGUUCUACAGUCCGACGAUCAAAAAAUACACUAUUUAAAAAAAAUGAAAUGUCACGGGAUACAGUUACACUGAGAGUUUUAAAAAAAAAUAAGAUUCUGGUCCUUGCCAAAAGUCCCCAGGCUGCAGAGCGGGGAGGAGCCAACAGAGGAUUGAGCAUCA
B21: chr17:56552419:56552420:-_ENSMUSG00000013236_ENSMUST00000086828|mus_mus|mus_mus_mus_hu_False|28_58 (ssRNA)
RNA: B20 RNA with G77C, G79C, U81A, A88G, A92G, U93C, A94U, A95G
B22: chr17:56552419:56552420:-_ENSMUSG00000013236_ENSMUST00000086828|mus_mus|mus_mus_mus_hu_False|28_78 (ssRNA)
RNA: GGGAGUUCUACAGUCCGACGAUCAAAAAAUACACUAUUUAAAAAAAAUGAAAUGUCAGAAAAAGAAGUUACACUGAGAGUUUUAAAAGAAAGCUGGAUUCUGGUCCUUGCCAAAAGUCCCCAGGCUGCAGAGCGGGGAGGAGCCAACAGAGGAUUGAGCAUCA
B23: chr17:56552419:56552420:-_ENSMUSG00000013236_ENSMUST00000086828|mus_mus|mus_mus_mus_hu_False|28_98 (ssRNA)
RNA: B20 RNA with U38A, U39A, A88G, A92G, U93C, A94U, A95G

The test has as its target T1, UNK ZnF1-3. Briefly: nsRBNS (natural sequence RNA bind-n-seq); RBNS binding buffer (assumed for nsRBNS): 25 mM Tris pH 7.5, 150 mM KCl, 3 mM MgCl2, 0.01% Triton X-100, 500 ug/ml BSA, 20 U/ml SUPERase-In, 4 C; UNK is unkempt and MSI1 is Musashi-1; names of the RNAs are library labels; protein concentration not given here; high values mean tight binding.
Turning to B1, the binding signal was determined as 0.398 enrichment R. In the case of B2 it was 0.472 enrichment R. As for B3, the binding signal was 0.838 enrichment R. B4 gave a binding signal of 0.579 enrichment R. In the case of B5 it was 0.988 enrichment R; in that of B6, 1.32 enrichment R. As to B7, the binding signal was 0.557 enrichment R. B8 returned a binding signal of 0.781 enrichment R. With B9, the binding signal was found to be 1.55 enrichment R.

Molecule B10 registered a binding signal of 0.999 enrichment R. In turn, B11 displayed a binding signal of 3.28 enrichment R. On to B12, for which the binding signal amounted to 4.33 enrichment R. Take B13: the binding signal came out at 1.78 enrichment R. On to B14, for which the binding signal amounted to 4.35 enrichment R. With B15, the binding signal is 3.59 enrichment R. Molecule B16 gave a binding signal of 0.52 enrichment R. The molecule B17 displayed a binding signal of 3.4 enrichment R. Under B18 stands 4.45 enrichment R.

As for B19, the binding signal was determined as 0.957 enrichment R. B20 registered a binding signal of 6.32 enrichment R. B21: the binding signal is 4.14 enrichment R. In the case of B22 it was 3.64 enrichment R; in that of B23, 6.54 enrichment R.
